According to the supplement of paper PMC11732987, “Enantioselective OTUD7B fragment discovery through chemoproteomics screening and high-throughput optimisation” (Communications Chemistry, 2025):

What was measured:
Assay in all cases: log2 ratio of Biotin-Ahx-Ub-VS probe labelling (fragment/DMSO); higher = less target engagement (more negative = stronger competition), active = hit call of the paper (q ≤ 0.05, log2 ratio ≤ -1)
Conditions in all cases: compound concentration: 200 uM; treatment time: 3 h
USP34 = USP34 (UniProt Q70CQ2)
Summary of the method: (§1)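 HEK293T lysate, 495 µg per sample in Tris/CHAPS/IGEPAL buffer with protease inhibitors, was treated in triplicate with fragment at 200 µM or vehicle for 3 h and then with Biotin-Ahx-Ub-VS at 0.5 µM final for 1 h. Labelled DUBs were NeutrAvidin-enriched, digested with LysC and trypsin, and run by diaPASEF LC-MS/MS. Spectronaut label-free quantities were global-median-normalised, and values are average log2 fragment/vehicle ratios by unpaired t-test on proteins with ≥2 unique peptides.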

USP36 = target: T1, USP36 (UniProt Q9P275)
T1 sequence (whole entry): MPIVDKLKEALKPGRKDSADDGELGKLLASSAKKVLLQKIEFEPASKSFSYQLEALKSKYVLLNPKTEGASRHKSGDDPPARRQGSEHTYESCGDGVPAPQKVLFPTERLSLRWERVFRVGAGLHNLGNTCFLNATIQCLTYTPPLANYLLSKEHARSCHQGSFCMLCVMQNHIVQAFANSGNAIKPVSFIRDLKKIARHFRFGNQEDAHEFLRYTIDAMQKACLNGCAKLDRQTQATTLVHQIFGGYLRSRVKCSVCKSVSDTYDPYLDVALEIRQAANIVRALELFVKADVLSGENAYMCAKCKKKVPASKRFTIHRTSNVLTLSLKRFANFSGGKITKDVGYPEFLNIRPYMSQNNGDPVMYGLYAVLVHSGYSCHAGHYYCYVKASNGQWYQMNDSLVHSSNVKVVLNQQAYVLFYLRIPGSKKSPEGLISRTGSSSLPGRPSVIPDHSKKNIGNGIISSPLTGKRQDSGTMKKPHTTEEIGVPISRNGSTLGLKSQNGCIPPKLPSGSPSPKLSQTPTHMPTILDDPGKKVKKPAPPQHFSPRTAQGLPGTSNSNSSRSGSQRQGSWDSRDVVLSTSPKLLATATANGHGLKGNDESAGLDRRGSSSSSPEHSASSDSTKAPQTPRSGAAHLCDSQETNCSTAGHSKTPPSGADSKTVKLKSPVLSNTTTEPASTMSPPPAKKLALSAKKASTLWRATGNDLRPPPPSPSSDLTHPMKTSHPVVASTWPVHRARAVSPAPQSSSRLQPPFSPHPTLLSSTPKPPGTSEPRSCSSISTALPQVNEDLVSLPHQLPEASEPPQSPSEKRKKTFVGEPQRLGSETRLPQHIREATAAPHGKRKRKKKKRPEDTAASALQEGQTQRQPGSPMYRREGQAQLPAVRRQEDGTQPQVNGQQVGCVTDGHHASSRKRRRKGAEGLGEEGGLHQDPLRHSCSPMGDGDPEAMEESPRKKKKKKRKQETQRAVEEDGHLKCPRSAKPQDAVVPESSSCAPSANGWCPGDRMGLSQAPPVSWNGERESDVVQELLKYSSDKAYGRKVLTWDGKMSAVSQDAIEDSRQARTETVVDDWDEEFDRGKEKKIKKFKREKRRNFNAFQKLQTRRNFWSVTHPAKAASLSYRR
Summary of the method: as §1

USP38 = target: T2, USP38 (UniProt Q8NB14)
T2 sequence (whole entry): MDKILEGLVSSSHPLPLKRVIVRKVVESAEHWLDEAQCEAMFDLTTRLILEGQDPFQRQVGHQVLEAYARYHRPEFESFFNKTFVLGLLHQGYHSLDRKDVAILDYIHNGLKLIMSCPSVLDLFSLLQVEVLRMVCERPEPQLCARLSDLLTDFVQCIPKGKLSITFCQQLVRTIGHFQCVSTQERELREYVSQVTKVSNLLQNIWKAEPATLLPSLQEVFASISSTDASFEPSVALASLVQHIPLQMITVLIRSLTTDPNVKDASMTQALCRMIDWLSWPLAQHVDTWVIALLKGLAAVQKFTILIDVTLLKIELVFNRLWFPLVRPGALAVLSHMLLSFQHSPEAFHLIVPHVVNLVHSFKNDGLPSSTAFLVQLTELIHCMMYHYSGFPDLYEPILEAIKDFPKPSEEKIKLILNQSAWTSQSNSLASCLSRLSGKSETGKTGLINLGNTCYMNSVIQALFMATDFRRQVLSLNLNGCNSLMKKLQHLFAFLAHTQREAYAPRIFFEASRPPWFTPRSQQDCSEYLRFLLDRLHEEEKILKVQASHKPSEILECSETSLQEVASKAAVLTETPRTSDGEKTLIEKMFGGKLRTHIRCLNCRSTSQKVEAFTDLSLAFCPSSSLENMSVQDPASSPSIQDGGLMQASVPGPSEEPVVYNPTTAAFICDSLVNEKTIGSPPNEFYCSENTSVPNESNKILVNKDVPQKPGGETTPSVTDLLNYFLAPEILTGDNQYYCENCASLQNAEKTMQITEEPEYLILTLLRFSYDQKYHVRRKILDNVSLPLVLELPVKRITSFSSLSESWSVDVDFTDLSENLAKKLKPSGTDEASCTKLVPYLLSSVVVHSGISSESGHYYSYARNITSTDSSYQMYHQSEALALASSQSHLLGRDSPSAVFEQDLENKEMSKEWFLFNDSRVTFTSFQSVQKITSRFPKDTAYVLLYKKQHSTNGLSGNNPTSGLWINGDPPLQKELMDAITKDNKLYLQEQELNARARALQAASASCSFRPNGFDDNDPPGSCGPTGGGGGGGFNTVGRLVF
Summary of the method: as §1

USP39 = target: T3, USP39 (UniProt Q53GS9)
T3 sequence (whole entry): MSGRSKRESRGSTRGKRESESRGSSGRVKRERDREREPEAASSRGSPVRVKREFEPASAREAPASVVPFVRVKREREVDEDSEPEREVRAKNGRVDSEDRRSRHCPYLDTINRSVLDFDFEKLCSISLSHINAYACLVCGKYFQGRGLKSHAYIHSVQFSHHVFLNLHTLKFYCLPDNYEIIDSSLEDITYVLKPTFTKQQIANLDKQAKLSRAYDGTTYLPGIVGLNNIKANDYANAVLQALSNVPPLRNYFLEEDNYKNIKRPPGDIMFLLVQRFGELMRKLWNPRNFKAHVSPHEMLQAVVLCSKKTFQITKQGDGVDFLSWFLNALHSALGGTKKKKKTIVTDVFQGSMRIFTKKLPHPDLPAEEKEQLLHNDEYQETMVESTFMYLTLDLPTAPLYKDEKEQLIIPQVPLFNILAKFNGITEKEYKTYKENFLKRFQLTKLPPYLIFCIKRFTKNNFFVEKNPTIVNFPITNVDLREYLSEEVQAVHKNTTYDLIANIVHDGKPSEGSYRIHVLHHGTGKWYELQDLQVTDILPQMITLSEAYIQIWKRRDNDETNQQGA
Summary of the method: as §1

USP4 = target: T4, USP4 (UniProt Q13107)
T4 sequence (whole entry): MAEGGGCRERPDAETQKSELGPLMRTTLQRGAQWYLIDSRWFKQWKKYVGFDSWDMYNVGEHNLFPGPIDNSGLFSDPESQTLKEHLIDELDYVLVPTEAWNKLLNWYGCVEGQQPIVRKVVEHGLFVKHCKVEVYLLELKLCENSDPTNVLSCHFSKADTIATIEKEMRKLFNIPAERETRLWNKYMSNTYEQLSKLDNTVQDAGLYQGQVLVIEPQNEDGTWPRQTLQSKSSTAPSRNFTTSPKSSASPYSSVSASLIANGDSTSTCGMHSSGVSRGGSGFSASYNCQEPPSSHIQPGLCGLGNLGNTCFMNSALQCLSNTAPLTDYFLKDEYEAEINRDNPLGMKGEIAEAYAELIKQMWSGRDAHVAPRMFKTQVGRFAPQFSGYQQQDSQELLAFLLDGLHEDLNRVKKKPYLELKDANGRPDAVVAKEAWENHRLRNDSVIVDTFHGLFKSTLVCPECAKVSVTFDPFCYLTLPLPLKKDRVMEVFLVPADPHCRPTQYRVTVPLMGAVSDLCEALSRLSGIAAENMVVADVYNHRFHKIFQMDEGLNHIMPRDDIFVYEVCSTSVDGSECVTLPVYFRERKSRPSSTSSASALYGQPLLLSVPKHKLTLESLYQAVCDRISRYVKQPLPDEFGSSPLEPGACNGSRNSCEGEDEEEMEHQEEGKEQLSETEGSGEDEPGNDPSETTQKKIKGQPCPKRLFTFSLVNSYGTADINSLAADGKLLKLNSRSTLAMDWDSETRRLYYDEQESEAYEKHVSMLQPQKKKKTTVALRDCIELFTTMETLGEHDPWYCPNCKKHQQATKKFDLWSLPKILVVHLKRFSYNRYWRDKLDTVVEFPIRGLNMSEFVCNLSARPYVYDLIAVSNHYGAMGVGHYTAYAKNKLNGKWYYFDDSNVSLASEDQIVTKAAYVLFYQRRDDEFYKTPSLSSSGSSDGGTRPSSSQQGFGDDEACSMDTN
Summary of the method: as §1

Measured: log2 ratio of Biotin-Ahx-Ub-VS probe labelling

USP34, sequence (Q70CQ2 whole entry, the tested form may be a part): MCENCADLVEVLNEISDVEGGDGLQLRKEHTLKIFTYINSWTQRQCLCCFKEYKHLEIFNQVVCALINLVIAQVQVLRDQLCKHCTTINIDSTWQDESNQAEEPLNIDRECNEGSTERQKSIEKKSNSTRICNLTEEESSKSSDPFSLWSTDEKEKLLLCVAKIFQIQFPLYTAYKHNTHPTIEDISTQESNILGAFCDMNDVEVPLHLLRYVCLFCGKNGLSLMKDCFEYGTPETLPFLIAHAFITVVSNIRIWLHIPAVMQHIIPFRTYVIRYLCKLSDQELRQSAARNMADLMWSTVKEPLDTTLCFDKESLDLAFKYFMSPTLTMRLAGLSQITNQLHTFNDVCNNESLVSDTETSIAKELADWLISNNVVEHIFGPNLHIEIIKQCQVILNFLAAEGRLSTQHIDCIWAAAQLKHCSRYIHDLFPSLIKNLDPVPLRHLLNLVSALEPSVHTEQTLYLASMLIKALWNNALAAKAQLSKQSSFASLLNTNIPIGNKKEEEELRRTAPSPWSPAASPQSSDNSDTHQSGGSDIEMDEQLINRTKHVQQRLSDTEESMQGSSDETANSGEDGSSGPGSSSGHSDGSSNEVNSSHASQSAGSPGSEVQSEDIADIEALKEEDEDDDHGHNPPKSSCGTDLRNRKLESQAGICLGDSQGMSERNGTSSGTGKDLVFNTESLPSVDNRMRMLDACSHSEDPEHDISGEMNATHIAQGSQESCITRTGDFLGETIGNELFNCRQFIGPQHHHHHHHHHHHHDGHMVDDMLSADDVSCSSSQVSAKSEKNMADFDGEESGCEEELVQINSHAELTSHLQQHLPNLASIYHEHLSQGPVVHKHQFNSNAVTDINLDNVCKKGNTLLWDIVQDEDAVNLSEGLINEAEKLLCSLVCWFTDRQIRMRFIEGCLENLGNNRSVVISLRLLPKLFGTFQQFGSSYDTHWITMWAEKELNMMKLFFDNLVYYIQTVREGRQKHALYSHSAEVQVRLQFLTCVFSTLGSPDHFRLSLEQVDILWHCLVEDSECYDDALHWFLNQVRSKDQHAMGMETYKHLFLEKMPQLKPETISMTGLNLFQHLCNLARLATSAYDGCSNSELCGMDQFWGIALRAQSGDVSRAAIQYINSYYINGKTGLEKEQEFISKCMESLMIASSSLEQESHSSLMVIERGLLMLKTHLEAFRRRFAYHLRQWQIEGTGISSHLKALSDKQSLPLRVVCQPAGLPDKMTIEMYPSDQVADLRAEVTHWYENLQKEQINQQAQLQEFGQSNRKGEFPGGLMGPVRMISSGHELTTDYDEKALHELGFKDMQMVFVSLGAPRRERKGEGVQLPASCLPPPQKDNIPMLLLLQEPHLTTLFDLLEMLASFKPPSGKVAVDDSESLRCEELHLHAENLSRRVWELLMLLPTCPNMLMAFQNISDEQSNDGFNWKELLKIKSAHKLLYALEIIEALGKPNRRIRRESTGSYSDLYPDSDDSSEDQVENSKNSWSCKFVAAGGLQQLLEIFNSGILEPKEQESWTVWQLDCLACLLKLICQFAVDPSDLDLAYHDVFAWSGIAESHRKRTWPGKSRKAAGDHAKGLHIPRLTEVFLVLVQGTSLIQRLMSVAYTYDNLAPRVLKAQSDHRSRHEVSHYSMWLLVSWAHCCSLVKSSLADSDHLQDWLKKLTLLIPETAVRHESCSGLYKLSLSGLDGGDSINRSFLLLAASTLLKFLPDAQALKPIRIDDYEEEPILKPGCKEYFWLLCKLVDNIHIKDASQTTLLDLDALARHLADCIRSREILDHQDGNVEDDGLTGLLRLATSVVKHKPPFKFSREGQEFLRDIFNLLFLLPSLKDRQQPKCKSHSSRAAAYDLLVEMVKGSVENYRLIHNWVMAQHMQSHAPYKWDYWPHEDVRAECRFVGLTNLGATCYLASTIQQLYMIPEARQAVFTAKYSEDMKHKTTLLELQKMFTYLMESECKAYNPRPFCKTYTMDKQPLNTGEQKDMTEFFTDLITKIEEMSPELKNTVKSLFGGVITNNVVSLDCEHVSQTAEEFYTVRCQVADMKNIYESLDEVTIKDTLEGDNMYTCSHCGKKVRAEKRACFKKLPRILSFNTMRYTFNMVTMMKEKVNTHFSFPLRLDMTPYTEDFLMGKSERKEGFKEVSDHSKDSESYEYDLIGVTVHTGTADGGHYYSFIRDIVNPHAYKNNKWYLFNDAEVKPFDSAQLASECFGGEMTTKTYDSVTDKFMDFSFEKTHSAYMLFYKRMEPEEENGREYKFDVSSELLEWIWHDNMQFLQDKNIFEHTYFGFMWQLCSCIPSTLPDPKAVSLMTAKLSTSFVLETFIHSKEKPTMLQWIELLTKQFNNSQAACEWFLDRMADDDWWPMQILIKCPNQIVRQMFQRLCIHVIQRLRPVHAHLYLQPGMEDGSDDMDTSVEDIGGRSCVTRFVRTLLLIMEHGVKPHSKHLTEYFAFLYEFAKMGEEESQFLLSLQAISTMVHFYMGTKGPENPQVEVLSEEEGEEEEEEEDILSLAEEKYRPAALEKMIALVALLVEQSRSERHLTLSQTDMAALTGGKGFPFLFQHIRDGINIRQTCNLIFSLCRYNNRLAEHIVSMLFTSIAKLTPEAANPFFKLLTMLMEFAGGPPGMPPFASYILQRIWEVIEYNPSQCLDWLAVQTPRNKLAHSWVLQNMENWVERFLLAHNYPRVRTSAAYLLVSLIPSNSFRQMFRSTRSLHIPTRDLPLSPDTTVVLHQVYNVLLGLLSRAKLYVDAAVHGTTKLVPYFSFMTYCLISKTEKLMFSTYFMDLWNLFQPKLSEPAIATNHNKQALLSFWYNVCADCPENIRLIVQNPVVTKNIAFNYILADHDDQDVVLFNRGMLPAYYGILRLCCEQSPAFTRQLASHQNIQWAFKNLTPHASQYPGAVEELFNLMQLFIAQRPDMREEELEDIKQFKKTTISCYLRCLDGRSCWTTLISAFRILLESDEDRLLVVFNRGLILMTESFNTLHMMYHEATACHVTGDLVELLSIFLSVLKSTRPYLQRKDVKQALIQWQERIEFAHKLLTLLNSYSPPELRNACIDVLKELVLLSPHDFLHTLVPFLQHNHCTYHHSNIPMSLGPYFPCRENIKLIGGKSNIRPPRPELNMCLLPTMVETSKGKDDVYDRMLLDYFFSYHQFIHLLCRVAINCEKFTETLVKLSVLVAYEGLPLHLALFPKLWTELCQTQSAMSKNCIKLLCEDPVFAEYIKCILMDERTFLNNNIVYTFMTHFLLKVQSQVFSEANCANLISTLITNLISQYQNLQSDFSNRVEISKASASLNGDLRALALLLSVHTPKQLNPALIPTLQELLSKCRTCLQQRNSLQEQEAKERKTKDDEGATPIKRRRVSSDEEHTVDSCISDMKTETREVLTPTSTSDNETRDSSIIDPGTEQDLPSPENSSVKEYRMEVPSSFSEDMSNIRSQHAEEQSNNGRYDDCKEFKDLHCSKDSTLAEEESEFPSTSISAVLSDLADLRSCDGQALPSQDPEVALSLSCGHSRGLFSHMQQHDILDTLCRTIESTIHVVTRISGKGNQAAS

C#Cc1cccc(NC(=O)CCl)c1
inactive: USP34 -0.135 | USP36 -0.00355 | USP38 -0.119 | USP39 0.046 | USP4 0.0482
